# High-throughput results from PubChem.
# D2 antagonist = HTS Assay for Allosteric Antagonists of the Human D2 Dopamine Receptor: Primary Screen for Antagonists. HEK293 TREx D2 cells, calcium flux, dopamine EC80. inhibition, % at 10 µM. hit rate 2% among 340,000; in the data active = inhibition above about 30%; inactive = below that, where a call was filed; also: 0% is about no effect
# Target sequence (P14416 whole entry, looked up): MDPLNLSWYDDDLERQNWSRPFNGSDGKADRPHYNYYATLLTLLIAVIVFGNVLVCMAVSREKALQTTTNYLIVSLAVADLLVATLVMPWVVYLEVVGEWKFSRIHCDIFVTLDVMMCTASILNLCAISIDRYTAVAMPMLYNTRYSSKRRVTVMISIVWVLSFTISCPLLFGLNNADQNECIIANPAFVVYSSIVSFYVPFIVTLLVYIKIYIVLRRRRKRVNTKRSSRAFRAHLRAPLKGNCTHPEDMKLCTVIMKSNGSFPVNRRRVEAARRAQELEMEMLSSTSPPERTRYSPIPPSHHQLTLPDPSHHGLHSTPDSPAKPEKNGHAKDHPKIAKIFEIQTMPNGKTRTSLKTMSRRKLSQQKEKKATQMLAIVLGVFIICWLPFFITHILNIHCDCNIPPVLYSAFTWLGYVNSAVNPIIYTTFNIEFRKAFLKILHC
#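 Antagonism is scored as inhibition of an EC80 dopamine-evoked calcium signal in a force-coupled, tetracycline-inducible HEK293 T-REx D2 line, with compound present 180 s before agonist.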
# D2 ag-1 = HTS Assay for Allosteric Agonists of the Human D2 Dopamine Receptor: Primary Screen for Agonists; activation, % at 2 µM; D(2) dopamine receptor (Homo sapiens), P14416; hit rate 0.53% among 340,000; HEK293 T-REx D2 cells, calcium flux agonist mode;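 active = activation over 3 SD above normal in the single-dose calcium agonist read, cut at about 30% in these data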; also: 0% is about no effect
#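 In this primary screen, compounds producing a positive calcium signal within 180 s of addition to tetracycline-induced, force-coupled HEK293 Trex D2 cells are flagged; cells are dye-loaded with a no-wash calcium kit beforehand.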
# D2 PAM-1 = HTS Assay for Positive Allosteric Modulators of the Human D2 Dopamine Receptor: Primary Screen for Potentiators; D(2) dopamine receptor (Homo sapiens), P14416; potentiation, % at 10 µM; HEK293 T-REx D2, calcium flux, EC20 dopamine potentiation; AID 485347, 2010; hit rate 0.34% among 340,000;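 active = potentiation over 3 SD above the plate norm, cut at about 30% in these data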; also: 0% is about no effect
#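 Cells plated with tetracycline inducer and held overnight at 30 C; calcium dye loaded 30–90 min at room temperature; baseline taken, compound added and read 180 s; EC20 dopamine then added and read 180 s.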
# D2 ag-2 = Beta-Arrestin HTS for Positive Allosteric Modulators of the Human D2 Dopamine Receptor: Agonists. D(2) dopamine receptor (Homo sapiens), P14416. DiscoveRx PathHunter D2 beta-arrestin, luminescence, 90 min; 100% = 57 uM dopamine signal. activation, % (test concentration not listed). hit rate 0.084% among 360,000. AID 624465, 2012; in the data active = activation above about 40%; inconclusive = between about 15% and that limit
#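 Agonist mode: compounds alone added to overnight-plated D2 PathHunter cells for 90 min at 37 C, with 57 uM final dopamine (EC100) defining full response. Beta-arrestin recruitment detected by chemiluminescent reagent, read after 1 h at ambient temperature.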
# D2 PAM-2 = Beta-Arrestin HTS for Positive Allosteric Modulators of the Human D2 Dopamine Receptor: Potentiators. D(2) dopamine receptor (Homo sapiens), P14416. DiscoveRx D2 beta-arrestin cells, luminescence, 90 min; 100% = 57 uM dopamine signal. potentiation, % (concentration not given with the values). hit rate 0.23% among 360,000. AID 624464, 2012; in the data active = potentiation above about 50%; inconclusive = mostly about 30% to 49%
#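 PathHunter beta-arrestin assay in DiscoveRx D2 cells. Compounds were added with an EC20 of dopamine (50 nM final) for 90 min at 37 deg C. Luminescence was read 1 h after detection reagent, with 57 uM dopamine as the EC100 control.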
# An asterisk follows results filed as active; ? = inconclusive; · = not tested or not shown. A selection: hits, their analogues and other compounds. The true share with any hit is near 2.4%.
SMILES,D2 antagonist,D2 ag-1,D2 PAM-1,D2 ag-2,D2 PAM-2
Cn1c(=O)c2c(nc(N/N=C/c3ccco3)n2C)n(C)c1=O,52*,0,-1,2,4
CC(C)(C)C1CCc2c(sc(NC(=O)c3cc4ccccc4c(=O)o3)c2C(N)=O)C1 (stereo unspecified),·,0,11,·,·
Cn1ccnc1SCC(=O)Nc1ccc([N+](=O)[O-])cn1,8,3,2,-3,-16
Cc1cccc(CSc2nc3ccccc3c(=O)n2C)c1,35*,0,-9,-3,-1
COc1ccc(NC(=O)c2cc3ccccc3o2)c(OC)c1,·,·,-11,·,·
CC(=O)c1cc2cccc(OC3(C)CCN(Cc4ccc5ccccc5c4)C3)c2o1 (stereo unspecified),·,·,·,14,-9
C#CCn1c(=NC(=O)c2ccc(S(=O)(=O)N3CCCc4ccccc43)cc2)sc2cc(S(N)(=O)=O)ccc21,48*,3,11,-1,-23
COc1ccc(C2(c3ccc(OC)cc3)NC(=O)N(CC(=O)NC(C)C)C2=O)cc1,-14,1,2,-2,-5
CCC(=O)N(CCC1(C(C)C)CCOC(C)(C)C1)Cc1ccco1 (stereo unspecified),-18,1,1,-2,-10
COc1cc(C2c3c(oc4ccccc4c3=O)C(=O)N2c2nnc(C(C)C)s2)cc(OC)c1OC (stereo unspecified),·,0,-5,·,·
OC(c1cccc(Cl)c1)c1nccc2ccccc12 (stereo unspecified),-3,0,2,-2,-5
O=C(NC1CCN(Cc2ccccc2)CC1)c1cncc(Br)c1,85*,0,-37,-2,-29
N#C/C(=C\c1c(N2CCOCC2)nc2ccccn2c1=O)C(=O)NC1CCS(=O)(=O)C1 (stereo unspecified),38*,-1,12,-3,-9
Cc1ccc(/C=C2\SC(=S)N(/N=C/c3cc([N+](=O)[O-])ccc3O)C2=O)o1,32*,0,1,0,-7
COc1ccc(S(=O)(=O)NCC2CCCN(C(=O)c3ccco3)C2)cc1 (stereo unspecified),32*,-1,-8,-7,-14
N#Cc1c(-c2ccc(F)cc2)cc(-c2cccnc2)nc1N,·,·,·,0,2
O=C1CS(=O)(=O)C2(C(=O)N(Cc3cccc(F)c3)c3ccccc32)N1c1ccccc1 (stereo unspecified),·,·,-2,·,·
Cc1ccc(OCCC(=O)OCC(=O)N2CCN(S(=O)(=O)c3ccc(C)cc3C)CC2)cc1,-13,0,17,2,9
Cn1c(C(=O)NCc2ccccc2Cl)cc2sc(Cl)cc21,·,0,-5,·,·
Cc1ccc(S(=O)(=O)Nc2ccc3c(c2)nc(CCN2CCCCC2)n3C)cc1,20,0,-27,-4,-9
COc1ccc(C)cc1NC(=O)CN1CCN(S(=O)(=O)c2ccc(Br)cc2)CC1,34*,0,2,0,4
CCN1C(=O)c2ccccc2S(=O)c2ccc(C(=O)N3CCCCCC3)cc21 (stereo unspecified),32*,0,-3,-1,-3
CCCNC(=O)N1CCCN(S(=O)(=O)c2ccc3c(ccn3CC)c2)CC1,·,·,11,·,·
Cc1ccc(-c2nn(-c3cccc(F)c3)cc2CN2CCN(c3ccccn3)CC2)o1,80*,7,-26,-4,-18
Cc1ccc(S(=O)(=O)N2CCN(CC(=O)Nc3ccccc3Cl)CC2)cc1,40*,0,10,-2,-1
SMILES,D2 antagonist,D2 ag-1,D2 PAM-1,D2 ag-2,D2 PAM-2
CCOC(=O)CN1C(=O)C(Sc2n[nH]c(-c3ccc(C)cc3)n2)CCc2ccccc21 (stereo unspecified),61*,0,-21,-4,-27
CCOc1cc(/C=N/NC(=O)c2ccc(N(C)S(=O)(=O)c3ccccc3)cc2)ccc1OC,31*,1,-4,-1,-3
COc1ccc(S(=O)(=O)N(C)C)cc1NC(=O)c1ccc2c(c1)NC(=O)C(C)S2 (stereo unspecified),77*,-1,-21,-4,-36
CN(C)[C@@H]1CCC[C@H]1OC(=O)C(c1ccccc1)c1ccccc1,47*,0,-25,-2,-34
CC(C)(C)NC(=O)CN(Cc1ccc2c(c1)OCO2)C(=O)CCC(=O)Nc1nccs1,11,0,14,-3,-2
Cn1cc(CNCCCn2ncc3ccccc32)c(-c2ccccc2F)n1,37*,1,-20,-4,-27
N/C(=N\OC(=O)c1ccc(Br)cc1)c1ccncc1,26,0,2,42*,52*
CC(=O)N1c2ccc(S(=O)(=O)N(C)C3CCCCC3)cc2CC1C (stereo unspecified),-7,0,30*,-2,-11
O=S(=O)(c1ccccc1)c1cc(O)ccc1O,2,1,12,?,-1
CC(C)c1ccc(N2C(=O)CSC23C(=O)N(Cc2ccccc2F)c2ccccc23)cc1 (stereo unspecified),·,-1,1,·,·
CC(C)Cc1nnc(NC(=O)c2cc(-c3ccccc3)nc3ccccc23)s1,7,1,30*,-2,-5
CSc1ccccc1NC(=O)Nc1cccc(Cl)c1,36*,1,-20,-1,-11
Cc1ccc(S(=O)(=O)Nc2ccc(Cl)cc2)cc1NC(=O)c1cc2c(s1)CCCC2,-9,1,7,8,72*
Cc1cc(=O)[nH]c(N2CCCNCC2)n1,0,0,9,-3,5
COc1cc(CCCN[C@H](CN)Cc2ccccc2)cc(OC)c1OC,-2,-2,14,-4,-23
O=c1nc(/C=C/c2ccccc2C(F)(F)F)cc(C(F)(F)F)[nH]1,32*,-2,9,-3,-10
O=C(COc1ccc(Br)cc1)NCCNC(=O)c1ccncc1,47*,0,-11,-8,-16
Clc1ccccc1CSc1nc(NCCc2ccccc2)c2ccccc2n1,·,0,2,·,·
